Assay outcomes from PubChem BioAssay.
LASV entry inh: qHTS for Inhibitors of binding or entry into cells for Lassa Virus. 300,000 tested, 1.2% active. Lassa virus pseudotype entry inhibition, cell reporter. Potency, µM (top dose mostly 37.9 µM), hits mostly inhibitors. AID 540256, 2011; calls by dose curve; tested in HEK293 cells; further: nearly all actives have a fitted effect of over 50% in size
FMDV inh: High Throughput Screening for Foot and Mouth Disease Virus Antivirals; FMDV antiviral cell-based qHTS; Potency, µM (highest dose often 57.9 µM), actives largely listed as inhibitors; AID 1159524, 2015; 410,000 tested, 1.2% active; calls by dose curve; tested in HEK293T cells; further: read-out not given here; nearly all actives have a fitted effect of over 45% in size
Vaccinia Venus: qHTS for Stage-Specific Inhibitors of Vaccinia Orthopoxvirus: Venus Reporter Primary qHTS; 330,000 tested, 0.46% active; Potency, µM (doses to about 36.5 µM), usual class: inhibitors; Vaccinia virus Venus reporter expression, fluorescence; calls by dose curve; tested in A549 cells; further: nearly all actives have a fitted effect of over 30% in size
Vaccinia mCherry: qHTS for Stage-Specific Inhibitors of Vaccinia Orthopoxvirus: mCherry Reporter Primary qHTS. Vaccinia virus mCherry reporter infection, fluorescence. Potency, µM (series often up to 36.5 µM), actives largely listed as inhibitors. 310,000 tested, 0.63% active. AID 720579, 2013; calls by dose curve; tested in A549 cells; further: nearly all actives have a fitted effect of over 35% in size
Sm TGR block: qHTS Assay for the Inhibitors of Schistosoma Mansoni Peroxiredoxins; purified TGR, DTNB reduction, TNB absorbance 405 nm; Potency, µM (top dose mostly 114 µM), usual class: inhibitors; 360,000 tested, 3% active; active means well fitted inhibition curve with a large enough effect; inconclusive means small, poorly fitted or top-dose-only effect; inactive means no such curve, though single readings can be large or run the other way; further: nearly all actives have a fitted effect of over 60% in size
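TGR 20 nM + NADPH 100 uM (dispensed conc.), cpd preinc 15 min RT; start with NADPH (500 uM addition) then DTNB (15 mM addition). Kinetic TNB absorbance, 405 nm filter. Four-parameter Hill fit across titration.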
MARV entry inh: qHTS for inhibitors of binding or entry into cells for Marburg Virus; AID 540276, 2011; 300,000 tested, 1.8% active; Marburg virus pseudotyped entry inhibition, cell reporter; Potency, µM (top dose mostly 37.8 µM), usual class: inhibitors; calls by dose curve; tested in HEK293 cells
Hits are given with their value; . = inactive; ? = inconclusive; / = no result shown; [ ] = dose if it differs, or a comment. Shown are actives, neighbours in structure and some others; about 5.4% of the full set was active somewhere.

SMILES | LASV entry inh | FMDV inh | Vaccinia Venus | Vaccinia mCherry | Sm TGR block | MARV entry inh
O=C(OCC#CCSc1nnc(-c2cccc3ccccc23)s1)c1cccs1 | / | / | / | / | . | /
O=C(CSc1ccc(-c2ccco2)nn1)c1ccc(F)cc1 | . | . | . | . | 20µM | .
O=C(Nc1ccccc1CC[N+](=O)[O-])N1CCN(c2ccccc2)CC1 | . | . | . | . | 2.24µM | 10µM
CCN(CC)CCN(Cc1cc2cc3c(cc2[nH]c1=O)OCCO3)C(=S)NCC(C)C | ? | . | ? | . | ? | 11µM
CCC(C)n1c(SCc2ccc(F)cc2Cl)nc2ccsc2c1=O (centres undefined) | ? | ? | . | . | . | /
CC(C)Oc1cccc(C(=O)C2CCCN(Cc3cccn3-c3ccccn3)C2)c1 (centres undefined) | 11.2µM | . | . | . | / | ?
COCC1CCCN(Cc2ccc3c(c2)CN(C(=O)c2cnn(C(C)C)c2)CCO3)C1 (centres undefined) | / | . | . | . | / | /
CC(C)(C)c1ccc(OCCC(=O)Nc2cccc(S(=O)(=O)NC3=NCCCCC3)c2)cc1 | 10µM | ? | . | . | . | ?
COc1ccc(CCC(=O)Nc2ccc(C)c(S(=O)(=O)N(C)C)c2)cc1OC | . | 10µM | . | . | . | 11.2µM
CC(C)CN(C(=O)c1ccc([N+](=O)[O-])s1)c1c(N)n(Cc2ccccc2)c(=O)[nH]c1=O | . | . | ? | 20µM | . | .
Cc1cc(C)n(-c2ccc(NN=C(C#N)C#N)cc2)n1 | / | ? | / | / | 31.6µM | /
O=C1c2nc3cc(-c4ccco4)[nH]n3c(=O)c2CN1Cc1ccccc1 | . | . | . | . | 20µM | .
O=C(Nc1nc2ccccc2s1)c1ccc(OCC2CCCO2)cc1 (centres undefined) | 10µM | . | . | . | . | ?
COC1=C(Nc2ccc(OC)cc2)C(=O)c2ccccc2C1=O | ? | . | ? | ? | . | .
CCN(CC)C(=O)C1=C(C)Nc2nc3ccccc3n2C1c1ccc(Br)cc1 (centres undefined) | . | . | . | . | . | .
COc1ccc2cc3c(N)c(C(=O)NCc4ccco4)sc3nc2c1 | . | . | / | / | . | ?
Cc1ccc(-c2cc3ncc4c(n3n2)-c2cc(Cl)ccc2OC4)cc1 | . | . | . | . | . | .
O=c1cc(CSc2nnc(COc3ccccc3)o2)c2ccccc2[nH]1 | 23µM | . | / | / | . | ?
CC(=O)N1CC2=C(CCCC2)C(C)CC12CCCCC2 (centres undefined) | / | / | / | / | / | .
O=S(=O)(CCc1nnc(-c2ccccc2)o1)c1ccc2ccccc2c1 | . | . | 2.82µM | / | .[11.4 µM] | .
Cc1c(C)c2cc(Cl)c(OCC(=O)NCCCN3CCCC3=O)cc2oc1=O | / | . | . | . | / | /
O=C1CN(C(=O)Cc2ccc(F)cc2)C(c2ccccc2)c2cc(Br)ccc2N1 (centres undefined) | . | . | . | . | . | ?
COc1cc(C2CC(c3cccs3)=NN2C(=O)CCl)ccc1OC(F)F (centres undefined) | ? | 16µM | . | . | 7.9µM | ?
COc1ccc(SC[C@H](C)CN2CC[C@H](NC(=O)OCc3ccccc3)CCC2=O)cc1 | / | ? | . | . | / | /
Cc1ccc(-c2ccc(CCC(=O)O)n2-c2ccc(C(C)C)cc2)cc1 | . | . | . | . | 40µM | .
SMILES | LASV entry inh | FMDV inh | Vaccinia Venus | Vaccinia mCherry | Sm TGR block | MARV entry inh
COc1ccc2nc(NC(=O)c3ccc([N+](=O)[O-])o3)sc2c1 | ? | . | ? | ? | . | .
O=C(/C=C/c1cccnc1)c1ccc(F)c(F)c1 | . | . | . | . | 28.2µM | 7.08µM
CCN1C(C(=O)c2ccccc2)=C(OC(=O)COc2ccccc2)c2ccccc2S1(=O)=O | . | . | . | . | 15.8µM | .
Clc1ccc(-c2noc(-c3cccnc3NCc3ccco3)n2)cc1 | . | . | . | . | . | .
O=C(O)/C=C/C(=O)c1ccc(O)cc1 | . | . | . | . | 3.2µM | .
Cc1cc(C(=O)CN2C(=O)c3ccccc3C2=O)c(C)n1Cc1cccs1 | . | . | . | . | . | 6.51µM
COc1ccccc1N1C(=O)c2ccc(C(=O)Nc3ccc(C(=O)O)cc3)cc2C1=O | . | . | . | . | 89µM | .
O=Cc1sc(=O)n(Cc2cccc(C(=O)O)c2)c1Cl | . | . | . | . | . | .
O=Nc1c(O)c2ccccc2c2ccccc12 | / | 11.2µM | 10µM | ? | / | /
CC(=O)N1CCCc2cc(S(=O)(=O)N3CCC(C(=O)Nc4ccc(C)cc4Cl)CC3)ccc21 | . | ? | . | . | . | /
O=C(O)/C(=C\c1ccc(-c2ccc(F)cc2)o1)c1ccccc1 | ? | . | . | . | 18µM | ?
c1cncc(OC2CCN(Cc3ccc4c(c3)CN(Cc3ccc5c(c3)OCCO5)CCO4)CC2)c1 | / | . | . | . | / | /
Nc1nc2ccccc2n1C(=O)c1ccc(F)cc1 | 7.1µM | . | . | . | . | ?
CCNc1nc(Oc2ccccc2)nc(O[C@@H](C)C(=O)OCC)n1 | / | / | / | / | / | .
CC(=O)c1ccc(NS(=O)(=O)c2cc(-c3cc(C)no3)ccc2C)cc1 | . | . | . | . | . | /
Cc1ccccc1C(=O)NC(=S)NCC(=O)c1ccccc1 | . | . | ? | ? | . | .
